Rows were chosen to be rich in hits. Some 4.1% of all compounds tested hit in one or more screens of this group.
PRMT1 FP inh – inhibitors of human PRMT1; recombinant PRMT1, activity-based probe fluorescence polarization; inhibition, % at 2.79 µM; 1.3% of 370,000 active; AID 652257;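 active = inhibition above about 21% made by adding two undisclosed values, limit read from the data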
ABHD5-PLIN5 inh – ABHD5-PLIN5 protein interaction inhibition. Q00G26+Q8WTS1. Split G. princeps luciferase complementation, luminescence, 4 h. inhibition, % at 4 µM. 0.78% of 360,000 active. AID 602281;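 active = inhibition above the mean inhibition across every tested compound plus 3 SD, cut at about 22% in these data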;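 also: 0% = DMSO only wells and the 100% control is not disclosed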
UHRF1 binding – blocks human UHRF1 binding to methylated DNA; Q96T88; UHRF1 binding to methylated oligo, TR-FRET; inhibition, % at 4.4 µM; 0.75% of 370,000 active; in the data active = inhibition above about 21%;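 also: UHRF1 SRA domain binding a hemimethylated CpG hairpin DNA probe; 0% = median of test compound wells and 100% = reference inhibitor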
Target sequence (Q96T88 whole entry, looked up, the tested form may be a part): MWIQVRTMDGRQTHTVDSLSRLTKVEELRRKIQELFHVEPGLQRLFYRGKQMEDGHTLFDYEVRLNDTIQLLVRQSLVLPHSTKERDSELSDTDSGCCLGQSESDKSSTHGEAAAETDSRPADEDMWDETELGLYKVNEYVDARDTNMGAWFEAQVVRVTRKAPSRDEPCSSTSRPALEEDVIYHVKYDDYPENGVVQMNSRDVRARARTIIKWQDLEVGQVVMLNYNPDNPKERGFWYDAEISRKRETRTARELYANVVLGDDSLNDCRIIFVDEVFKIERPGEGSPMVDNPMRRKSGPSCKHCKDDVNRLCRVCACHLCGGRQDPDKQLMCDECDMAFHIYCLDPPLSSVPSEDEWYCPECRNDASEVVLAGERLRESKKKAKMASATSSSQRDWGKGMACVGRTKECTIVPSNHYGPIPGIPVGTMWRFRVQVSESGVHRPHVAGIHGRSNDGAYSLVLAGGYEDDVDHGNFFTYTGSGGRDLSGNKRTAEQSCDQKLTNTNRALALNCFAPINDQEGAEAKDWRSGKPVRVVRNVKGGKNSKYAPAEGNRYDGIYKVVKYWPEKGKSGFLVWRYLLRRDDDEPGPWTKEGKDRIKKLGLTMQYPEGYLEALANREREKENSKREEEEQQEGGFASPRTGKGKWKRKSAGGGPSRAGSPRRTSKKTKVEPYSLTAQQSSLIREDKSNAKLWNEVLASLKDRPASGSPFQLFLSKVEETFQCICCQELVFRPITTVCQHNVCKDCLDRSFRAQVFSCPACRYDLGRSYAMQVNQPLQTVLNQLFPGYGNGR
LEDGF integ inh – blocks HIV-1 LEDGF/p75-dependent DNA integration; TR-FRET IN-LEDGF/p75 DNA integration, Eu/Cy5; inhibition, % at 3.7 µM; 0.64% of 370,000 active;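 active = inhibition above the screen-wide mean plus 3 SD, cut at about 13% in these data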;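 also: signal is the Cy5 over europium emission ratio at 671 and 618 nm; 0% = plate median of compound wells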
rCAG binder – binds r(CAG) RNA repeats; inhibition, % at 3 µM; r(CAG) RNA repeat, TO-PRO-1 dye displacement fluorescence; 1.3% of 370,000 active; AID 651821;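 active = inhibition above the plate cutoff, the mean of all test compounds on that plate plus 3 SD, cut at about 35% in these data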;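 also: 0% = DMSO alone and 100% = 100 µM mitoxantrone as full dye displacement; higher means more dye released from RNA so lower well fluorescence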
MBD2 DNA inh – MBD2-methylated oligo binding inhibition; 0.31% of 370,000 active; Q9UBB5; TR-FRET, MBD2 binding to methylated oligonucleotide; inhibition, % at 4.4 µM; in the data active = inhibition above about 13%
rCAG bind conf – r(CAG) RNA repeat binding, confirmation; inhibition, % at 3 µM; TO-PRO-1 dye displacement fluorescence; shares compounds with rCAG binder; 70% of 4,300 active; AID 652065;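 active = inhibition above a per-plate cutoff, the mean inhibition of sample wells plus 3 SD, cut at about 35% in these data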;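 also: loss of TO-PRO-1 fluorescence as compound displaces dye from 1x1 AA loop RNA; 0% = DMSO only wells and 100% = 100 µM mitoxantrone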
dCAG dye counter – DNA CAG dye complex inhibition counter-screen; shares compounds with rCAG binder; d(CAG) DNA oligo TO-PRO-1 dye displacement, fluorescence; inhibition, % at 3 µM; 94% of 4,300 active; AID 652068;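 active = inhibition above its plate's cutoff, the mean test-well inhibition plus 3 SD, cut at about 4.8% in these data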;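 also: 0% = DNA dye mix with DMSO and 100% = 100 µM mitoxantrone; hits displace the dye from DNA and so lower well fluorescence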
DNA CAG DR – DNA CAG dye complex inhibition, dose response counter-screen | IC50, µM | 20% of 250 active | shares compounds with rCAG binder | DNA CAG/GTC duplex TO-PRO-1 dye displacement fluorescence; in the data active = IC50 below about 10 µM
The depositor's hits bear a star; x = no result shown.

SMILES	PRMT1 FP inh	ABHD5-PLIN5 inh	UHRF1 binding	LEDGF integ inh	rCAG binder	MBD2 DNA inh	rCAG bind conf	dCAG dye counter	others
Cc1cccc(S(=O)(=O)NC(=O)C2(C)CCN2C(=O)Cc2ccc(C(C)(C)C)cc2)c1 (configuration not stated)	-4	-6	0	6	40*	-6	34	7.5*
C=CCN(CC#Cc1ccccc1)Cc1ccc(OC)cc1	0	x	2	2	2	3	x	x
Cc1cc(F)ccc1S(=O)(=O)Nc1ccccc1C(=O)Nc1ccc2[nH]c(=O)[nH]c2c1	1	7	-1	2	61*	1	63*	26*
CCOC(=O)N1CCN(C(=O)C[C@H]2C[C@@]3(C(=O)OC)C(=C[C@H](COCc4ccccc4)O[C@@H]3C)N(CCC3=CCCCC3)C2=O)CC1	-1	x	1	-1	5	-4	x	x
CCOc1ccccc1C(=O)Nc1ccc(S(=O)(=O)Nc2cc(OC)nc(OC)n2)cc1	-1	4	-3	3	51*	2	28	7.6*
O=C(Nc1ccccc1C(=O)O)/C(=C/c1ccc(Cl)cc1Cl)NC(=O)c1ccco1	3	3	1	1	52*	-9	27	6.0*
Cc1cccc(C(=O)N[C@H]2CC[C@@]34CCCN3C(=O)CCC[C@H]4[C@H]2C)c1	-6	x	-3	2	x	-1	x	x
Cc1ccc(C(=O)CCC(=O)Nc2ccc(Cl)c(S(=O)(=O)Nc3cccc(Cl)c3)c2)cc1	3	15	5	-6	35*	6	35*	12*
CC1=Nc2ccccc2/C1=C/c1c(N)n2c(S(=O)(=O)CC(C)C)nsc2nc1=O	4	5	-1	-2	78*	0	78*	46*
Oc1ccccc1C(=S)N1CCCCCC1	4	-3	-2	1	0	-8	x	x
FC(F)(F)Oc1cccc(Cn2ccc3ccc(-c4ccc5ccn(Cc6ccccc6)c5c4)cc32)c1	2	x	-6	6	55*	-6	14	8.9*
O=C(c1cccc(F)c1)N1CCN(S(=O)(=O)c2ccccc2)CC1	2	0	0	-1	0	-2	x	x
CN1C(=O)/C(=C/c2ccc(-c3ccccc3[N+](=O)[O-])o2)SC1=Nc1ccc(Cl)c(C(=O)O)c1	11	2	-1	2	43*	-5	85*	51*
Cc1nc(NS(=O)(=O)c2ccccc2)sc1C(=O)NNS(=O)(=O)c1ccccc1	4	1	4	-8	17	4	x	x
CC(C)CNc1cccc2c1S(=O)(=O)N(Cc1cn(Cc3cccc(F)c3)nn1)Cc1ccccc1O2	0	x	3	3	7	0	x	x
CC(=O)N[C@H]1C[C@@H]2O[C@H](CO)CC[C@@H]2O[C@@H]1CCc1ccc(-c2ccc(F)cc2)cc1	1	x	4	4	3	4	x	x
CCC(=O)Nc1ccc(Cl)cc1C(=O)c1ccc[nH]1	10	x	7	1	x	8	x	x
CCC(NC(=O)CCc1c(C)c2cc3c(-c4ccccc4)coc3cc2oc1=O)C(=O)O (configuration not stated)	2	-4	-2	3	37*	0	42*	9.4*
CCOc1ccc(C2C3=C(Nc4nc(N)[nH]c(=O)c42)c2ccccc2C3=O)cc1 (configuration not stated)	2	18	-7	1	66*	-9	53*	35*
Cc1cccc(N2CCN(C(=O)Cc3c(C(=O)O)[nH]c4ccc(Cl)cc34)CC2)c1C	1	-8	2	3	50*	-1	72*	37*
CCCC[C@H]1C2CC(OC(=O)Nc3cc(C)cc(C)c3)C(C2)[C@H]2CCCCN21 (some centres not stated)	0	x	-1	-4	4	0	x	x
Cc1ccccc1/C=C1\SC(=S)N(/N=C/c2cc([N+](=O)[O-])ccc2O)C1=O	8	2	-9	-5	37*	-1	34	10*
Cn1cc(/C=C2\SC(=O)N(c3ccccc3)C2=O)c2ccccc21	0	4	1	-6	1	1	x	x
